Results on 18 compounds are retold here after PubChem BioAssay (NCI).

Some test systems named below: BT-549 breast; MDA-MB-435 melanoma; SW-620 colon; MCF7 breast; HCT-116 colon; HCC-2998 colon; KM12 colon.
What all share (assay): NCI-60 one-dose screen, 48 h (100 = growth as untreated, 0 = no growth, -100 = all killed)
Settings in all cases: 10 µM

The structures appear in SMILES notation. This is part of a sample that, as a whole, favours compounds with a hit. Of some 83,000 tested, about 20% had one in any assay.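 Compound tested at a single concentration for 48 hours in 96-well plates; a percent growth value below 10 was scored as active.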 A number with no mark means an inactive call. Activity calls are given as the source filed them.

As for `COc1ccc(/C=C2/CN(C(=O)c3ccc(C)cc3)C/C(=C\c3ccc(OC)cc3)C2=O)cc1`, the growth in the test with BT-549 breast is 94%; in the test with MDA-MB-435 melanoma it was 41.3%; in the test with SW-620 colon, 71.3%; with MCF7 breast it was 32.8%; in the test on HCT-116 colon, -27% (active); with HCC-2998 colon, 71.3%.

On to `CCN(CC)CCOc1nc2ccc(OC)cc2c2c1-c1ccc(OC)cc1C2=O`, for which the growth with BT-549 breast was 65.1%; with MDA-MB-435 melanoma, -22.7% (active); in the test on SW-620 colon, -59.4% (active); with MCF7 breast, -58.6% (active); in the test with HCT-116 colon, -98.3% (active); in the test on HCC-2998 colon, 38.6%. For the same compound, the growth with KM12 colon is -82% (active).

Consider `CC/C(=C(/c1ccc(OCCN(C)C)cc1)c1ccc(OC(=O)CCCCC(=O)c2c(C)[nH]c(/C=C3\N=C(c4ccc[nH]4)C=C3OC)c2C)cc1)c1ccccc1`, for which the growth in the test on BT-549 breast was 60.8%; with MDA-MB-435 melanoma, 61.4%; in the test with SW-620 colon, 55.8%; with MCF7 breast, -22% (active); with HCT-116 colon, 48.3%; in the test on HCC-2998 colon it was 76.6%.

Regarding `N=C(N)c1ccc(-c2ccc(-c3cccs3)s2)s1`, the growth in the test with BT-549 breast is 66.9%; with MDA-MB-435 melanoma, -88.5% (active); in the test on SW-620 colon, -66.4% (active); in the test with MCF7 breast it was -65% (active); in the test with HCT-116 colon it was -87% (active); in the test on HCC-2998 colon, -80.3% (active).

As for `O=C(/C(=C/c1ccccc1)CN1CCCCC1)c1ccccc1`, the growth in the test on BT-549 breast was -56.6% (active); in the test with MDA-MB-435 melanoma, 6.16% (active); with SW-620 colon, 0.239% (active); with MCF7 breast, -22% (active); in the test with HCT-116 colon it was -87.4% (active); in the test on HCC-2998 colon, -91% (active).

As for `C#Cc1ccc(-n2c(/C=C/c3ccc(Cl)c(F)c3)nc3ncccc3c2=O)cc1`, the growth in the test with BT-549 breast was 10.7%; in the test with MDA-MB-435 melanoma, -3.46% (active); with SW-620 colon, -27.3% (active); in the test on MCF7 breast, 3.48% (active); in the test with HCT-116 colon it was -52.8% (active); in the test with HCC-2998 colon, -84.3% (active).

As for `COc1cc(Cl)cc(-c2nn(-c3cccc(NC(=O)Nc4ccc(Cl)c(Cl)c4)c3)cc2-c2ccncc2)c1`, the growth in the test with BT-549 breast is 29.4%; in the test on MDA-MB-435 melanoma it was 0.46% (active); in the test on SW-620 colon, 13.3%; with MCF7 breast, 4.66% (active); with HCT-116 colon it was 9.22% (active); in the test with HCC-2998 colon it was 26.7%. Further, the growth in the test with KM12 colon is 14.3%.

`COc1ccc(-c2nc3sc(-c4ccccc4)c(-c4ccccc4)n3c2/C=C/C(=O)c2ccccn2)cc1`: the growth in the test with BT-549 breast is 85.5%; with MDA-MB-435 melanoma, 90.6%; in the test on SW-620 colon, 91%; in the test with MCF7 breast, 62%; in the test with HCT-116 colon it was 67.2%; in the test with HCC-2998 colon, 90.9%. In addition, in the test on KM12 colon, the growth is 83.6%.

Regarding `COc1ccc(-c2nc3ccccn3c2-c2nnc(-c3cc(OC)c(OC)c(OC)c3)o2)cc1`, the growth was 42.7% with BT-549 breast; 96.2% in the test with MDA-MB-435 melanoma; 74.9% in the test with SW-620 colon; 63.4% in the test with MCF7 breast; 32.1% in the test with HCT-116 colon; 85.4% in the test on HCC-2998 colon. For the same compound, in the test on KM12 colon, the growth is 65%.

On to `Cc1ccc(NC(=O)CSc2nc3ccccc3c(=O)n2CCc2ccccc2)c(C(=O)O)c1`, for which the growth in the test on BT-549 breast is 96.8%; in the test with MDA-MB-435 melanoma, 97.3%; in the test on SW-620 colon, 109%; in the test on MCF7 breast it was 93.8%; with HCT-116 colon, 92.7%; in the test on HCC-2998 colon it was 113%.

Regarding `COc1ccc2c(c1)C(=O)c1c-2c(OCCN(C)C)nc2ccccc12`, the growth in the test on BT-549 breast was 85.4%; in the test with MDA-MB-435 melanoma, 33.3%; with SW-620 colon, -7.66% (active); with MCF7 breast, 6.19% (active); in the test with HCT-116 colon, 10.4%; in the test on HCC-2998 colon, 44.9%. Further, in the test with KM12 colon, the growth was 23.1%.

As for `CC(=O)OCc1cc(-c2nc3ccccc3[nH]c2=O)nn1-c1ccc(Cl)cc1`, the growth was 102% with BT-549 breast; 99.7% with MDA-MB-435 melanoma; 111% with SW-620 colon; 85.9% in the test with MCF7 breast; 100% in the test with HCT-116 colon; 87% in the test with HCC-2998 colon.

In the case of `COc1ccc(C(=O)/C=C/c2cc(-c3cc(OC)c(OC)c(OC)c3)n[nH]2)cc1`, the growth in the test with BT-549 breast is 14.4%; in the test on MDA-MB-435 melanoma, 15.6%; in the test with SW-620 colon, -37.6% (active); in the test on MCF7 breast it was 16.5%; with HCT-116 colon, -76.3% (active); in the test with HCC-2998 colon it was 91.3%. For the same compound, the growth in the test on KM12 colon is -60.1% (active).

For the compound `N#CCCN1C/C(=C/c2ccc(Cl)cc2)C(=O)/C(=C/c2ccc(Cl)cc2)C1`, the growth was -24.5% (active) in the test on BT-549 breast; -66.5% (active) in the test on MDA-MB-435 melanoma; -48.4% (active) with SW-620 colon; -10.2% (active) in the test with MCF7 breast; -54.5% (active) with HCT-116 colon; -84.6% (active) with HCC-2998 colon.

For `Nc1ccccc1NC(=O)CCCCC(=O)Nc1ccc2c(c1)/C(=C/c1ccc[nH]1)C(=O)N2`, the growth is 33.9% with BT-549 breast; 68.8% with MDA-MB-435 melanoma; 91.3% in the test with SW-620 colon; 35% in the test with MCF7 breast; 82.7% in the test with HCT-116 colon; 87.5% in the test on HCC-2998 colon.

With `N#CSCC1CC(O)(c2ccccc2)CC(c2ccc(Cl)cc2)O1` (stereo not given), the growth is -11.5% (active) in the test on BT-549 breast; 3.01% (active) in the test on MDA-MB-435 melanoma; -53.5% (active) in the test with SW-620 colon; 14.7% with MCF7 breast; 10.1% in the test on HCT-116 colon; 94.9% in the test on HCC-2998 colon.

As for `N=C(N)c1ccc(-c2ccc(-c3ccco3)o2)cc1`, the growth is 80.2% in the test on BT-549 breast; 55.4% with MDA-MB-435 melanoma; 60.3% in the test on SW-620 colon; 42.8% in the test with MCF7 breast; 42.5% in the test on HCT-116 colon; -28.3% (active) in the test with HCC-2998 colon.

Take `c1ccc(CSc2nnc3c4c5c(sc4nc(-c4cccnc4)n23)CCCCCC5)cc1`: the growth in the test with BT-549 breast is 41.1%; with MDA-MB-435 melanoma it was 19.1%; with SW-620 colon it was 55.3%; in the test with MCF7 breast it was 37.6%; with HCT-116 colon it was 29.3%; with HCC-2998 colon, 46.5%. The growth in the test with KM12 colon was 34.4%.
